# Results filed as inconclusive are left out. Activity calls are given as the source filed them. Unless noted, calls follow the shape of the dose curve; as a rule, active = well fitted cell-killing curve with a large enough effect; inconclusive = small, poorly fitted or top-dose-only effect, or effect the other way; inactive = no such curve, though single readings can be large or run the other way.
# How the values were obtained:
# [1] = Quantitative High-Throughput drug screen in 47 multiple myeloma cell lines against the NCATS MIPE library collection: VP6_DJ cell viability assay (AID 1919867); also: potency is read from the fitted curve at half-maximal effect; nearly all actives have a fitted effect of over 40% in size
# In short: (§1)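 Plated at 500 cells per well, myeloma lines received MIPE 4.0 compounds by pin tool. Following 48 h culture at 37 °C, CellTiter-Glo luminescence gave viability relative to DMSO and media-only controls.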
# [2] = Quantitative High-Throughput drug screen in 47 multiple myeloma cell lines against the NCATS MIPE library collection: UTMC2_PLB cell viability assay (AID 1919868); conditions: CellTiter-Glo ATP luminescence, 48 h; viability (% of DMSO control): at 45.8 µM (top of the series) unless noted; also: potency is read from the fitted curve at half-maximal effect; nearly all actives have a fitted effect of over 55% in size
# In short: as §1
# [3] = Quantitative High-Throughput drug screen in 47 multiple myeloma cell lines against the NCATS MIPE library collection: PE2_PLB cell viability assay (AID 1919869); also: potency is read from the fitted curve at half-maximal effect; nearly all actives have a fitted effect of over 35% in size
# In short: as §1
# [4] = Quantitative High-Throughput drug screen in 47 multiple myeloma cell lines against the NCATS MIPE library collection: PCM6_Riken cell viability assay (AID 1919870); also: potency is read from the fitted curve at half-maximal effect; nearly all actives have a fitted effect of over 30% in size
# In short: as §1
# [5] = Quantitative High-Throughput drug screen in 47 multiple myeloma cell lines against the NCATS MIPE library collection: RPMI8226_ATCC cell viability assay (AID 1919871); also: potency is read from the fitted curve at half-maximal effect; nearly all actives have a fitted effect of over 30% in size
# In short: as §1
# [6] = Quantitative High-Throughput drug screen in 47 multiple myeloma cell lines against the NCATS MIPE library collection: OPM2_DSMZ cell viability assay (AID 1919872); also: potency is read from the fitted curve at half-maximal effect; nearly all actives have a fitted effect of over 30% in size
# In short: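 Steps: seed 500 cells per well; pin-transfer MIPE 4.0 library; incubate 48 h at 37C, 5% CO2, humidified; add CellTiter-Glo, 5 min room temperature; read luminescence.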
# [7] = Quantitative High-Throughput drug screen in 47 multiple myeloma cell lines against the NCATS MIPE library collection: KMS11_JCRBsus cell viability assay (AID 1919873); also: potency is read from the fitted curve at half-maximal effect; nearly all actives have a fitted effect of over 50% in size
# In short: as §1
# [8] = Quantitative High-Throughput drug screen in 47 multiple myeloma cell lines against the NCATS MIPE library collection: KMS28BM_JCRB cell viability assay (AID 1919874); also: potency is read from the fitted curve at half-maximal effect; nearly all actives have a fitted effect of over 35% in size
# In short: as §1
# [9] = qHTS drug screen for cell cycle checkpoint inhibitors in PARPi-resistant BRCA-mutant ovarian cancer cell lines. (AID 1963452; calls by dose curve); conditions: PEO1/OlaR viability, CellTiter-Glo luminescence, 96 h, stronger effect = lower value
# In short: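 PEO1, PEO4 and PEO1/OlaR ovarian cancer cells, 600 per well, exposed 96 h at 37C to a dilution series. Viability read by CellTiter-Glo luminescence, normalized to DMSO and empty wells; activity summarized as Z-AUC.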
# [10] = qHTS for identification of novel therapeutic agents for treatment of microphthalmiaassociated transcription factor (MiT) renal cell carcinoma (RCC) (AID 1963991; calls by dose curve; also: potency is read from the fitted curve at half-maximal effect); conditions: CellTiter-Glo, 48 h; for Potency: active = Z-AUC below -0.8 in all three lines; for z-score: stronger effect = lower value
# In short: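 Three TFE3-fusion RCC lines (UOK109, UOK124, UOK145), 500 cells/well in complete medium, were treated with MIPE 4.0 compounds for 48 hours at 37 C. Viability was by CellTiter-Glo luminescence, normalized to DMSO (100%) and empty wells (0%); curves fitted over 11 concentrations.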
# [11] = measured here: PEO1 parental Z-AUC
# [12] = TFE3-RCC UOK109 viability, measured here: UOK109 Z-AUC
# [13] = TFE3-RCC viability, measured here: UOK124 Z-AUC
# [14] = TFE3-RCC viability, measured here: UOK145 Z-AUC
Structure (SMILES),Potency [1],Potency [2],Potency [3],Potency [4],Potency [5],Potency [6],Potency [7],Potency [8],Z-AUC [9],"Z-AUC [9, 11]",Z-AUC ([9]; measured here: PEO4 Z-AUC),Potency ([10]; TFE3-RCC UOK109 viability),"z-score [10, 12]","z-score [10, 13]","z-score [10, 14]"
CNC(=O)c1ccccc1Nc1nc(Nc2ccc(N3CCOCC3)cc2OC)ncc1Cl,0.526 µM (active),0.209 µM (active),1.18 µM (active),10.5 µM (active),1.05 µM (active),4.18 µM (active),0.372 µM (active),0.935 µM (active),0.733 (inactive),0.134,0.16,,,,
Nc1ccccc1NC(=O)c1ccc(CNc2nccc(-c3cccnc3)n2)cc1,0.469 µM (active),0.833 µM (active),1.32 µM (active),2.35 µM (active),2.64 µM (active),2.64 µM (active),0.662 µM (active),0.833 µM (active),-0.45 (inactive),-0.821,-0.657,,,,
COc1cc(Nc2ncc(F)c(Nc3ccc4c(n3)N(COP(=O)(O)O)C(=O)C(C)(C)O4)n2)cc(OC)c1OC,1.48 µM (active),5.26 µM (active),1.18 µM (active),9.35 µM (active),20.9 µM (active),18.7 µM (active),2.96 µM (active),,0.561 (inactive),0.402,0.538,,,,
C=CC(=O)Nc1cccc(Oc2nc(Nc3ccc(N4CCN(C)CC4)cc3)ncc2Cl)c1,5.9 µM (active),6.62 µM (active),5.9 µM (active),16.6 µM (active),14.8 µM (active),11.8 µM (active),1.05 µM (active),14.8 µM (active),-0.847 (inactive),-0.559,-0.604,0.833 µM (active),-2.72,-0.851,-2.36
Cc1cnc(Nc2ccc(F)cc2Cl)nc1-c1c[nH]c(C(=O)N[C@H](CO)c2cccc(Cl)c2)c1,5.26 µM (active),18.7 µM (active),6.62 µM (active),18.7 µM (active),20.9 µM (active),18.7 µM (active),16.6 µM (active),20.9 µM (active),0.276 (inactive),0.0916,0.18,,,,
O=C(c1ccc(Nc2nccc(-c3cc4ccccc4s3)n2)cc1)N1CCC(N2CCCC2)CC1,3.32 µM (active),6.62 µM (active),7.43 µM (active),1.87 µM (active),20.9 µM (active),20.9 µM (active),5.9 µM (active),9.35 µM (active),0.507 (inactive),0.645,0.0416,,,,
Cc1cc(Nc2cc(N3CCN(C)CC3)nc(C=Cc3ccccc3)n2)n[nH]1,15.2 µM (active),1.91 µM (active),13.6 µM (active),30.3 µM (active),13.6 µM (active),8.55 µM (active),1.21 µM (active),13.6 µM (active),,,,,,,
C1=CCOCc2cc(ccc2OCCN2CCCC2)Nc2nccc(n2)-c2cccc(c2)OCC1,1.05 µM (active),1.48 µM (active),1.66 µM (active),0.935 µM (active),5.9 µM (active),7.43 µM (active),1.32 µM (active),2.35 µM (active),,,,,,,
CCOc1cc2ncc(C#N)c(Nc3ccc(F)c(Cl)c3)c2cc1NC(=O)C=CCN(C)C,4.69 µM (active),0.296 µM (active),5.9 µM (active),1.66 µM (active),10.5 µM (active),14.8 µM (active),2.64 µM (active),3.32 µM (active),,,,0.0118 µM (active),-2.91,-1.47,-1.07
O=C(O)c1ccc2c(c1)nc(Nc1cccc(Cl)c1)c1ccncc12,5.9 µM (active),2.64 µM (active),2.64 µM (active),2.64 µM (active),18.7 µM (active),20.9 µM (active),7.43 µM (active),,-0.0299 (inactive),-0.574,-0.726,,,,
O=C(CCCCCCNC(=O)c1cnc(N(c2ccccc2)c2ccccc2)nc1)NO,2.35 µM (active),7.43 µM (active),9.35 µM (active),9.35 µM (active),14.8 µM (active),10.5 µM (active),,4.18 µM (active),0.809 (inactive),0.473,0.434,,,,
Cc1cc(Nc2ncnc3ccc(-c4ccc(CNCCS(C)(=O)=O)o4)cc23)ccc1Oc1ccn2ncnc2c1,1.48 µM (active),6.62 µM (active),3.32 µM (active),16.6 µM (active),26.4 µM (active),,5.9 µM (active),16.6 µM (active),0.841 (inactive),0.912,0.782,,,,
CC(C)(C)c1cnc(CSc2cnc(NC(=O)C3CCNCC3)s2)o1,0.148 µM (active),0.187 µM (active),0.296 µM (active),0.0833 µM (active),0.332 µM (active),,,0.148 µM (active),-0.758 (inactive),-1.2,-0.895,,,,
Cc1cc(C(=O)N2CCN(c3cccc(Cl)c3)CC2)n(-c2ccccc2)n1,1.32 µM (active),0.833 µM (active),3.72 µM (active),9.35 µM (active),5.9 µM (active),5.9 µM (active),,0.132 µM (active),-1.51 (inactive),-1.82,-1.79,,,,

# Source: PubChem BioAssay (NCATS)
